# An excerpt weighted towards active compounds, which were near 5.4% of everything screened.
# M18AAP inhibitor: PfM18AAP inhibitors, malaria aminopeptidase, primary screen, biochemical, QFRET, recombinant enzyme | 290,000 compounds, 1.2% hits | AID 1822, 2009 | inhibition, % at 7.35 µM | M18 aspartyl aminopeptidase (Plasmodium falciparum 3D7) | H-Glu-NHMec fluorogenic cleavage;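 active = inhibition above the campaign mean inhibition over all tested compounds plus 3 SD, cut at about 28% in these data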;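 also: 0% = plate median of test compound wells and 100% = 2 mM ZnCl2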
# JMJD2C inh: inhibitors of GASC-1 histone demethylase, primary screen, biochemical, fluorescence, DELFIA europium | GST-JMJD2C(1-420) H3K9me3 demethylation | inhibition, % at 2.35 µM | 330,000 compounds, 0.069% hits;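 active = more than half of a compound's replicate wells show inhibition beyond 50%, single wells judged on their own value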;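 also: signal counts dimethyl H3K9 product captured on neutravidin plate; 0% = median of DMSO wells and 100% = 0.3 times that DMSO median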
# Target sequence (Q9H3R0 1-420 limits assumed): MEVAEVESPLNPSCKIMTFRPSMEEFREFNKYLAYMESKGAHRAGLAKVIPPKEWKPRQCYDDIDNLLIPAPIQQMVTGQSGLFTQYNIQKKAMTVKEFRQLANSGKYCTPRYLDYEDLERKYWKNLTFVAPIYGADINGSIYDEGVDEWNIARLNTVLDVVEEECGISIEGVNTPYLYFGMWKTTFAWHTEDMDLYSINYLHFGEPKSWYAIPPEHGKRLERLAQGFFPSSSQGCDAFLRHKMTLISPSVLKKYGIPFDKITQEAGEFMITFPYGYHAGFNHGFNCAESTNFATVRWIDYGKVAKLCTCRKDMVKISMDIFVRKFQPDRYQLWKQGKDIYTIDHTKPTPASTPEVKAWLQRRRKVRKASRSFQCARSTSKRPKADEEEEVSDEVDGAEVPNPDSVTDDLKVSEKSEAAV
# ALR H2O2 inh: inhibitors of human ALR sulfhydryl oxidase, primary screen, biochemical, H2O2 detection, HRP-luminol luminescence, single point; inhibition, % (concentration not given with the values); FAD-linked sulfhydryl oxidase ALR (Homo sapiens), P55789; 290,000 compounds, 3.8% hits; purified ALR, DTT oxidation;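 active = mean replicate inhibition above about 79%, with every replicate also reaching it, limit read from the data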
# Granule exo inh: LAMP-1 surface exposure blockers, TALL-104 cells – cell-based, flow cytometry, MLPCN library, primary screen | TALL-104 LAMP-1 surface exposure; cells stimulated with thapsigargin and PMA | inhibition, % at 10 µM | 360,000 compounds, 0.66% hits | AID 651702, 2012;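 active = inhibition above about 55%, limit read from the data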
# SMARCA2 activ: SMARCA2 (BRM) function activators, primary screen, cell-based, luminescence, high throughput | MG213 cells, MMTV-luciferase reporter, dexamethasone, overnight | activation, % at 9.1 µM | 370,000 compounds, 1% hits; in the data active = activation above about 7.8%;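 also: 0% = vehicle wells and 100% = reference activator wells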
# beta cell repl: inducers of MIN6 beta-cell proliferation, primary screen, ATP luminescence, uHTS. 330,000 compounds, 0.29% hits. MIN6 cells proliferation, ATPlite luminescence, 48 h; cells starved in 0.2% serum; 100% = growth in 10% serum. proliferation, % at 10 µM;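 active = compounds whose signal lies at least 3.5 SD above the mean of all wells on their plate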;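 also: 0% = DMSO-treated cells in low-serum medium and 100% = 10% serum control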
# * hit, by the source's call; / = not tested or not shown.
SMILES,M18AAP inhibitor,JMJD2C inh,ALR H2O2 inh,Granule exo inh,SMARCA2 activ,beta cell repl
COCCOC(=O)c1c(C)oc2ccc(NS(=O)(=O)c3ccc(C)cc3)cc12,6,2,-2,0,-1,-2
CN1CCN(/N=C/c2nc(-c3cccc([N+](=O)[O-])c3)n3ccccc23)CC1,2,-2,99*,-1,-5,-1
COC(=O)[C@]12C[C@H](CC(=O)NCc3ccc(OC)c(OC)c3)C(=O)N(Cc3cccc4ccccc34)C1=C[C@H](C(C)C)O[C@@H]2C1CC1,/,/,/,/,-4,/
CC(C)=CCC/C(C)=C/CNCC(=O)N1c2ccccc2[C@]2(c3ccccc3)C[C@@H]3C(=O)N(C/C=C(\C)CCC=C(C)C)CC(=O)N3[C@H]12,/,/,/,/,0,/
COc1ccc(Nc2nc(NCC3CCCO3)c3ccccc3n2)c(OC)c1 (configuration not stated),-8,-26,98*,3,-1,-5
O=C(NCC1CCCCC1)c1ccc(=O)[nH]c1,-13,1,-7,-7,-5,-1
Nc1cc(=O)[nH]c(SCc2cccc3ccccc23)n1,-2,-3,99*,-19,-4,-3
O=C(COc1ccc(Br)cc1Cl)NC(=S)N1CCc2ccccc21,6,5,-8,1,2,-6
COC(=O)[C@@]12C[C@@H](CC(=O)NCC3CCCCC3)C(=O)N(Cc3ccc4c(c3)OCO4)C1=CCC(C)(C)C2,/,/,/,5,-4,/
CCOC(=O)C1(Cc2ccccc2C)CCCN(C(=O)CSC)C1 (configuration not stated),-4,6,/,-9,2,/
CC(NCc1ccco1)C(=O)N1CCN(Cc2ccccc2F)CC1 (configuration not stated),/,/,/,/,-4,/
O=C(CCC(=O)c1cccs1)Nc1ccc(N2CCCCC2)cc1,6,0,90*,-1,4,-2
CCOC(=O)c1c(N)sc2c(O)c(Br)ccc12,27,1,98*,0,2,1
O=c1[nH]cnc2c1c(-c1ccccc1)cn2-c1ccccc1,-1,62*,1,11,0,-2
O=C(CSc1ccc(-c2ccccc2)nn1)c1cccs1,2,6,92*,-1,7,-2
O=C(NC1CCCC1)[C@@H]1CCCN1C(=O)[C@H](Cc1cccnc1)NC(=O)N1CCOCC1,/,/,/,/,0,/
COc1ccc2c(-c3ccc(OCCN4CCCCC4)cc3)c(-c3ccccc3OC)sc2c1,/,/,/,66*,/,/
S=c1[nH]nc(-c2ccco2)n1/N=C/C=C/c1ccccc1,12,2,98*,1,3,-2
C[C@@H]1CN([C@@H](C)CO)C(=O)CCCn2cc(nn2)CO[C@H]1CN(C)C(=O)Nc1ccc(C(C)(C)C)cc1,/,/,/,/,0,/
CCN(CC)S(=O)(=O)c1ccc(N/N=C/c2ccc(O)cc2)nc1,1,3,99*,-1,-2,1
COc1cccc(C(=O)NNS(=O)(=O)c2ccccc2)c1,/,/,/,2,-7,/
COCC#Cc1cnc2c(c1)C(=O)N([C@@H](C)CO)C[C@H](C)[C@H](CN(C)C(=O)c1ccc3c(c1)OCO3)O2,/,/,/,/,0,/
CCNc1nc(NCC)n2c(SCC(=O)Nc3ccc(Br)cc3F)nnc2n1,/,7,98*,0,0,-1
CCc1cc2c(Nc3ccccc3O)nc(C)nc2s1,-15,-4,5,1,-4,-3
Oc1ccccc1Cn1nnc2ccccc21,6,18,/,1,-3,-1
SMILES,M18AAP inhibitor,JMJD2C inh,ALR H2O2 inh,Granule exo inh,SMARCA2 activ,beta cell repl
COc1ccccc1NC(NC(=O)c1cccnc1)C(Cl)(Cl)Cl (configuration not stated),2,47,88*,-1,-3,-3
COC(=O)C1CN(Cc2cn(Cc3ccc(C)cc3)nn2)CCS(=O)(=O)N1Cc1ccccc1 (configuration not stated),/,/,/,/,1,/
COc1cccc(C(=O)N2CCCC(Nc3ccc(C)c(C)c3)C2)c1 (configuration not stated),11,-1,98*,2,0,6
CCN(CC)c1ccc(/C=C2/SC(=O)N(C(C)C)C2=O)o1,0,15,/,78*,7,/
COc1ccc(OC)c(C(=O)CN2CCN(S(=O)(=O)c3ccc(Br)cc3)CC2)c1,2,-4,-18,3,-1,-3
O=C(NCC1CCN(C(=O)C(=O)c2cccs2)CC1)c1ccncc1,/,/,/,/,-4,/
COc1ccc(-n2c(SCC(=O)Nc3cc(C)c(NC(=O)c4ccccc4)cc3OC)nnc2-c2cccnc2)cc1,/,/,/,/,-5,/
CCCCCC(=O)NNC(=S)NC(C)=O,11,1,63,0,-4,2
O=C(NNC(=S)Nc1ccc(Cl)cc1)c1cccs1,8,-8,97*,0,0,-3
COC(=O)C1=C(C)N(C)C(=NCc2ccc3c(c2)OCO3)NC1c1cccc(F)c1 (configuration not stated),/,/,/,/,5,/
O=C(CNC(=S)NC(=O)c1ccc(F)cc1)c1ccccc1,5,-3,-1,0,2,0
COc1ccc(CN2CCC(CNC(=O)NCc3ccccc3)CC2)cc1,/,/,/,/,-2,/
CC(=O)c1ccc(NC(=S)NNC(=O)NC2CCCCC2)cc1,-2,11,94*,1,-3,-2
CC(=O)NC1C(=O)N(CCN2CCOCC2)c2ccc(C)cc21 (configuration not stated),48*,11,-8,2,/,/
CN1OC[C@@H]2CN[C@H](c3ccc(-n4ccnc4)cc3)C[C@@H]21,/,/,/,/,0,/
Cc1csc(NC(=O)CSc2nc(=O)n(CCN(C)C)c3c2CCCC3)n1,/,3,98*,-2,5,2
COc1ccc(-n2c(O)c(/C=N/NS(=O)(=O)c3cccc([N+](=O)[O-])c3)c3ccccc3c2=O)cc1OC,14,16,89*,-2,-1,-2
Cc1cc(C)nc(SCc2nnc(SCC(=O)Nc3ccc(Cl)c(C(F)(F)F)c3)o2)n1,-8,79,-4,5,0,-1
Cc1ccccc1-c1nc(CS(=O)(=O)CC(=O)NCc2ccc3c(c2)OCO3)c(C)o1,0,12,-1,-2,-2,0
Cc1c(Br)cccc1NC(=O)C1(C)CCN1Cc1ccccc1OC(F)F (configuration not stated),/,/,/,4,-7,/
Cc1cccc(C)c1NC(=O)CN(C)C(=O)CCc1nc2sc3c(c2c(=O)[nH]1)CCCC3,/,23,-5,-6,-2,-2
